Screens (PubChem BioAssay)
A selection: hits, their analogues and other compounds. The true share with any hit is near 9.3%.
FLuc counter: qHTS profiling assay for firefly luciferase inhibitor/activator using purifed enzyme and Km concentrations of substrates (counterscreen for miR-21 project); Potency, µM (highest dose often 57.5 µM), inactives show at the top dose activity change, negative = inhibition, hits mostly inhibitors; purified FLuc, Km substrates, luminescence inhibition; AID 588342, 2011; actives 6.9% (n = 360,000); Luciferin 4-monooxygenase (Photinus pyralis), P08659;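 note: plate controls were vehicle for no effect and reference inhibitor for full effect; nearly all actives have a fitted effect of over 55% in size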
Target sequence (P08659 whole entry, looked up): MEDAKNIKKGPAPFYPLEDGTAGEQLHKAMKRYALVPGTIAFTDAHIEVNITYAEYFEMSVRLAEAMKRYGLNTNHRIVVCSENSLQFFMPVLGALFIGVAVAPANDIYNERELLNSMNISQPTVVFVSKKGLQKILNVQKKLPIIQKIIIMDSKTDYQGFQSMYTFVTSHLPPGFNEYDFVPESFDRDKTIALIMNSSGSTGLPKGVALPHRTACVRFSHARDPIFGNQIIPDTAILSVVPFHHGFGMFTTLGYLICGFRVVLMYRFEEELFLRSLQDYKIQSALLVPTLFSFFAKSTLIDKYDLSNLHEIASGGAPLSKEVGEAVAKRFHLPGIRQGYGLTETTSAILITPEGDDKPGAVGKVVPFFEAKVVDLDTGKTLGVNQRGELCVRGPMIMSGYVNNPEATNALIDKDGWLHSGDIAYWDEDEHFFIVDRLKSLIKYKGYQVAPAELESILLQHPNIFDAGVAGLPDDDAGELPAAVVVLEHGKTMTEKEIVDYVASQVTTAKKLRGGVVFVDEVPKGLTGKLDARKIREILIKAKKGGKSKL
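Purified P. pyralis luciferase (10nM final) with 10uM D-luciferin and 10uM ATP (Km levels) in 50mM Tris acetate pH 7.5, 10mM Mg acetate, 0.01% Tween-20, 0.05% BSA; qHTS 6-point titration, ~60 µM downward; luminescence read.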
SMN2 splice enh: qHTS Assay for Enhancers of SMN2 Splice Variant Expression; actives 2.8% (n = 210,000); HEK293 SMN2-luciferase splicing reporter, luminescence, 30-36 h; Potency, µM (series often up to 46.1 µM), for inactives: at the top dose activity change, positive = activation, actives largely listed as activators; AID 1458, 2008; note: % of control where 0% means no effect; nearly all actives have a fitted effect of over 55% in size
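HEK293 cells carry an SMN2 minigene-luciferase reporter in which exon 7 inclusion puts luciferase in frame. Cells were seeded at 2000 cells/well, attached for 10-12 hours, then exposed to compounds for 30-36 hours at 37C before ONE-Glo luminescence.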
ELG1 DNA repair: qHTS screen for small molecules that inhibit ELG1-dependent DNA repair in human embryonic kidney (HEK293T) cells expressing luciferase-tagged ELG1. HEK293T ELG1-luciferase reporter, luminescence, 16 h; DNA damage induced by 5-fluorouridine. Potency, µM (doses to about 46.1 µM), inactives show at the top dose activity change, negative = inhibition, hits mostly inhibitors. actives 2.3% (n = 330,000). AID 504467, 2011; note: % is set by controls: 0 for no effect and ±100 for the full control effect; nearly all actives have a fitted effect of over 55% in size
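Overnight (16 hr) co-exposure of 2,000 cells/well to 5-fluorouridine and compound at 37 °C preceded detection. Luciferase was quantified via ONE-Glo luminescence; loss of signal denotes inhibition.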
NPC1 prom act: qHTS Assay for NPC1 Promoter Activators | Huh7 NPC1 promoter luciferase reporter, 24 h | Potency, µM (series often up to 9.22 µM), inactives show at the top dose activation, hits mostly activators | actives 2.4% (n = 320,000); note: % of control where 0% means no effect; nearly all actives have a fitted effect of over 60% in size
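Stable NPC1-promoter luciferase Huh7 line; cpd (DMSO) 24 h, 37 °C, 5% CO2; Amplite luciferase reagent 10 min RT; luminescence readout. qHTS format.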
ELG1 genotox: qHTS screen for small molecules that induce genotoxicity in human embryonic kidney (HEK293T) cells expressing luciferase-tagged ELG1; HEK293T ELG1-luciferase reporter, luminescence, 16 h; Potency, µM (doses to about 46 µM), without a hit: at the highest dose activity change, positive = activation, hits mostly activators; actives 1.3% (n = 330,000); AID 504466, 2011; note: % of control where 0% means no effect; nearly all actives have a fitted effect of over 60% in size
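Genotoxicity was scored as increased ELG1-luciferase reporter signal, measured by ONE-Glo luminescence (30 min, room temperature). Compound or vehicle exposure of the HEK293T reporter cells lasted 16 hr at 37°C.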
Rab9 prom act: qHTS Assay for Rab9 Promoter Activators | Huh7 Rab9 promoter-luciferase reporter, luminescence, 24 h | Potency, µM (series often up to 9.22 µM), inactives show at the top dose activation, negative = inhibition, most hits filed as activators | actives 2.8% (n = 320,000) | AID 485297, 2010; note: % of control where 0% means no effect; nearly all actives have a fitted effect of over 60% in size
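Luciferase signal after 10 min detection reagent at ambient indicates Rab9 promoter upregulation; stably transfected Huh7 cells were treated 24 h with compound in DMSO at 37 °C, 5% CO2.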
* hit, by the source's call; ? = inconclusive; nt = not tested or not shown; [ ] = another dose, or the depositor's remark. Calls come from the whole dose curve; as a rule, active = well fitted curve in the direction sought with a large enough effect; inconclusive = small, poorly fitted or top-dose-only effect, or another doubt; inactive = no such curve, though single readings can be large; an effect the other way counts as inactive or inconclusive. Potency is the fitted concentration of half-maximal effect.

SMILES | FLuc counter | SMN2 splice enh | ELG1 DNA repair | NPC1 prom act | ELG1 genotox | Rab9 prom act
Nc1ccccc1SCC(=O)Nc1ccc2c(c1)OCCO2 | 19µM* | nt | ? | 2.24µM* | ? | 3.16µM*
Cc1ccc(-c2cc(-c3ccc(F)cc3)n[nH]2)c(O)c1 | 4.26µM* | nt | ? | ? | ? | 3.98µM*
COc1ccc(NC(=O)N(C)C[C@H]2Oc3ccc(NS(=O)(=O)c4c(C)noc4C)cc3C(=O)N([C@H](C)CO)C[C@@H]2C)cc1 | nt | nt | 3.9% | nt | 6.4% | nt
COc1cccc(-c2ccc3ncnc(NCc4cccs4)c3c2)c1 | 0.1% | -22.9% | 14.6µM* | -0.7% | -7.9% | -4.2%
Cc1cc(C)nc(Nc2nc(-c3ccccc3)cs2)n1 | ? | nt | ? | ? | 1.64µM* | 0.708µM*
CN(C)/C=C1\N=C(c2ccc(Cl)cc2Cl)OC1=O | ? | -31.9% | ? | 1.12µM* | 9.2µM* | 0.631µM*
CCCCNC(=S)Nc1ccc(C(F)(F)F)cc1 | ? | ? | ? | 6.3% | -15.2% | -0.4%
CC(C)c1ccc(NC(=O)C2=CC=CN3CCS(=O)(=O)N=C23)cc1 | ? | nt | ? | 14.1% | ? | 20.4%
COc1ccc(/C=C(/C#N)C(=O)Nc2ccccc2C)cc1C(=O)O | -7.0% | 5.0% | ? | 0.3% | 1.5% | -3.5%
O=C(Nc1ccc2c(c1)OCCO2)C1CCC1 | 0.9%[2.3 µM] | 13.8% | ? | 11.6% | 10.0% | 0.5%
COc1ccc(-c2nc(CSCC(=O)NCc3ccccc3Cl)c(C)o2)cc1OC | -15.2% | -22.3% | nt | nt | nt | nt
CN(C)S(=O)(=O)Oc1cccc(C(=O)Nc2ccc(Cl)c(Cl)c2)c1 | 4.78µM* | 5.8% | ? | 3.55µM* | 15.5% | 2µM*
C/C=C/C(=O)OCC(=O)Nc1nc2ccc(C)cc2s1 | 21.3µM* | 17.3% | ? | 24.1% | ? | ?
Cc1ccc(/C=N/NC(=O)c2cc(-c3ccccc3)nc3ccccc23)o1 | 12µM* | nt | -25.3% | -17.4% | 0.6% | -1.5%
C=CCn1c(SCC(=O)NC2CCS(=O)(=O)C2)nnc1-c1cc2c(s1)CCC(CC)C2 (configuration not stated) | 10.7µM* | 29.2% | ? | 20.3% | 10.4% | 24.8%
COc1ccc(N(CC(=O)NCCc2ccc(C)cc2)S(=O)(=O)c2c(C)nn(C)c2C)cc1 | -8.0% | 1.9% | nt | nt | nt | nt
O=C(CN1C(=O)NC2(CCCC2)C1=O)N1CCCSC1=Nc1ccccc1 | 4.0% | nt | 11.5% | -0.9% | 1.8% | 2.8%
CCOc1ccc(Oc2nc(NC)nc(N3CCOCC3)n2)nn1 | -1.7% | ? | nt | nt | nt | nt
O=C(Nc1nc(=O)[nH]s1)c1ccccc1 | -16.7% | -5.1% | -10.3% | -0.2% | 1.5% | 3.0%
CC(C)Oc1ccc(CNC(=O)c2cnc3sc(N4CCCCCC4)nn3c2=O)cc1 | 3.0% | nt | nt | nt | nt | nt
Cc1cc(N/N=C/c2ccc(N(C)C)cc2)nc(NCc2ccccc2)n1 | 10.7µM* | nt | ? | 1.6% | -11.9% | -11.9%
Cc1ccc(Nc2nc(-c3ccccc3)cs2)nc1 | 0.379µM* | nt | ? | 0.447µM* | 0.326µM* | 0.562µM*
Cc1ccc(NC(=O)c2cc(C)nc3ccccc23)cc1 | -2.5% | nt | -8.5% | -2.8% | 1.2% | -0.9%
Cc1ccccc1Cn1nc(C)c(NC(=O)c2cc(CC(C)C)on2)c1C | 0.1% | -25.5% | 25.9µM* | 0.0% | -8.4% | -16.1%
N/C(=N\OC(=O)c1ccc(F)cc1)c1cccc([N+](=O)[O-])c1 | 0.239µM* | nt | ? | ? | ? | ?
SMILES | FLuc counter | SMN2 splice enh | ELG1 DNA repair | NPC1 prom act | ELG1 genotox | Rab9 prom act
COc1ccc(NC(=O)CC2CC3CCC2C3)cc1S(=O)(=O)N1CCOCC1 (configuration not stated) | nt | nt | ? | nt | -1.6% | nt
Cc1ccc(CNC(=O)COC(=O)c2cncc(Br)c2)cc1 | 2.5% | 13.8% | -0.6% | -4.4% | 0.0% | -0.1%
O=C1OC(c2ccccc2)=C/C1=C/N1CCCCC1 | 6.01µM* | ? | ? | 2.51µM* | ? | 2.51µM*
Cc1nc(N2CCN(S(=O)(=O)c3cccc4nonc34)CC2)c2c3c(sc2n1)CCCC3 | -16.8% | 11.7% | 18.4µM* | -0.7% | -6.9% | -3.1%
COc1ccc(NC(=O)c2ccc(C)cc2Cl)c([N+](=O)[O-])c1 | 6.01µM* | 12.0% | ? | ? | ? | ?
CCOC(=O)C(C)(C)N(Cc1ccc(Cl)cc1)S(=O)(=O)c1ccc(Cl)c([N+](=O)[O-])c1 | 2.5% | -25.9% | 18.4µM* | 0.5% | -11.3% | -2.9%
COc1cc(NC(=O)C2Cc3ccccc3CN2S(C)(=O)=O)cc(OC)c1 (configuration not stated) | 1.8% | nt | -0.3% | -2.2% | 2.9% | -0.8%
Cc1cnc(NC(=O)C2CCC(C(C)(C)C)CC2)s1 (configuration not stated) | 19µM* | nt | ? | 28.1% | 12.3% | ?
Nc1cc([N+](=O)[O-])cc2oc(-c3ccccc3)cc12 | 19µM* | nt | 0.0% | ? | ? | ?
COc1ccc(NC(=O)Nc2ccc3c(c2)C(=O)N([C@H](C)CO)C[C@H](C)[C@@H](CN(C)C(=O)Nc2ccccc2)O3)cc1 | nt | nt | 16.3% | nt | 13.4% | nt
O=C(Cc1cnc2ncnn2c1)N1CCc2c([nH]c3ccccc23)C1c1ccccn1 (configuration not stated) | -4.9% | nt | 5.5% | -11.3% | -4.2% | -5.8%
Cc1onc(-c2ccccc2Cl)c1C(=O)Oc1ccccc1F | -13.2% | nt | nt | nt | nt | nt
Cc1ccc(C2=Nc3ccccc3N(CC(=O)NCc3ccccc3Cl)C(=O)C2)cc1C | 9.53µM* | nt | nt | nt | nt | nt
CNC(=O)c1sc2nc(-c3ccc(OC)cc3)cn2c1C | 3.38µM* | nt | ? | 1.58µM* | 2.06µM* | 0.891µM*
CCOc1ccccc1NC(=O)CSc1c(C)cnc2c1c(=O)n(C)c(=O)n2C | -7.0% | nt | nt | nt | nt | nt
O=C(NCCN1CCOCC1)c1cc(-c2ccc(F)cc2)nc2ccccc12 | ? | nt | 10.6% | 1.0% | 0.6% | 1.5%
Nc1ccc(Oc2cc(N)cc(Oc3ccccc3)c2)cc1 | 6.01µM* | nt | ? | 2µM* | ? | ?
